Assay results published in ChEMBL document CHEMBL3433997, “St. Jude Leishmania screening dataset” (2016).

target: Glucose transporter (Leishmania mexicana) (UniProt O61059); assay: ST_JUDE_LEISH: Cytotoxicity at 2uM final concentration against transgenic Leishmania Mexicana promastigotes LmGT2 that are glucose transport deficient and complemented with the L. Mexicana glucose transporter 2. Activity is measured by DNA content using SYBR green in vitro; format: functional

Compound | inhibition
Cc1ccccc1CCNC(=O)c1ccc(N2CCN(c3ccncc3)CC2)nc1 | 0.46%
COc1ccc(CC2(c3ccc(F)cc3)N=C(N)N(CCCc3ccc(F)c(F)c3)C2=O)cc1 (stereo not given) | 3.88%
CCOc1cc(C(=O)Nc2ccccc2N2CCN(S(C)(=O)=O)CC2)cc(OCC)c1OCC | 3.43%
COc1ccc(NC(=O)/C=C/c2ccccc2Cl)cc1OCCN1CCN(c2ccncc2)CC1 | -1.49%
COc1cc2nc(NCC3CCCO3)n3nc(-c4ccccc4)nc3c2cc1OC (stereo not given) | 2.53%
CCNc1cc(C)nc(Nc2ccc(NC(=O)c3c(F)cccc3Cl)cc2)n1 | 2.56%
OC1CCN(c2cc(-c3ccccn3)nc(-c3ccccn3)n2)CC1 | -4.46%
CCNc1cc(C(=O)N[C@@H](Cc2ccccc2)[C@H](O)CNC2(CC)CC2)cc(N2CCCCS2(=O)=O)c1 | -2.45%
CCOC(=O)c1nc(-c2cccc(F)c2)[nH]c1N | 2.23%
CCCC(C)Nc1nc(C)cc(N[C@@H](Cc2ccccc2)C(=O)NCc2cccc(F)c2)n1 (stereo not given in full) | 2.68%
CC(=O)Oc1c(C2CCN(CCCCNC(=O)c3ccc(-c4ccc(C#N)cc4)cc3)CC2)ccc2c1CCCC2 | 1.58%
Cc1cccc(NC(=O)Nc2ccc(I)c(OCCN(C)C)c2)c1C | 10.1%
CNCCNCc1cccc(-c2cccc(-c3nc4cccc(C)c4[nH]3)c2)c1 | 0.35%
CCCN1CCN(CCCNc2c3ccccc3nc3ccccc23)CC1 | 65.1%
O=C1C(=Cc2cc(Cc3ccccc3)ccc2O)SC(=S)N1Cc1ccccc1 | 8.43%
O=C(Nc1cccc(CN2CCCN(Cc3ccc(F)cc3)CC2)c1)c1ccc(Cl)c(Cl)c1 | 0.56%
CC1(C)CC(=O)c2c(O)cc(OCc3ccncc3)cc2O1 | 0.66%
CN(C)c1ccc(-c2csc(C(=O)NC3CCCCN(Cc4ccc(C(C)(C)C)cc4)C3)c2)cc1 (stereo not given) | 1.96%
O=C(/C=C/c1ccc(Cl)c(Cl)c1)NCCCCCN1CCC(NC(=O)c2cccc(Cl)c2)CC1 | 7.71%
Clc1ccc(Sc2cncnc2N2CCOCC2)cc1 | -0.01%

Compound | inhibition
CN(c1ccc(NC(=O)Nc2cc(C(F)(F)F)ccc2F)cc1)c1ccnc(NCCN2CCCC2)n1 | 4.41%
Cc1ccc(Nc2nccc(Nc3ccc4c(C)n[nH]c4c3)n2)cc1F | 1.7%
CCN(CC)Cc1cc(Nc2ccnc3cc(Cl)ccc23)ccc1O | 4.65%
CN(C)CCOc1cc(NC(=O)Nc2ccc3c(c2)CCCC3=O)ccc1I | 4.5%
CCCCCCn1c(Sc2ccc(C#N)c([N+](=O)[O-])c2)nnc1-c1ccc(Cl)cc1 | 2.57%
CCNc1cc(C(=O)NC(Cc2ccccc2)C(O)CNC(C)(C)CCCC(C)C)c(F)c(N2CCCS2(=O)=O)c1 (stereo not given) | 1.59%
Clc1ccccc1/C=C/c1cncnc1Nc1ccc2[nH]c(Cc3ccccc3)nc2c1 | 1.23%
COc1cc(NC(=O)NC(CCN2CCC3(CCc4ccccc43)CC2)c2ccc(Cl)c(Cl)c2)cc(OC)c1OC (stereo not given) | -3.62%
CN(C)CCNC(=O)N1CCCN(c2ncnc3cc(-c4ccccc4)sc23)CC1 | 6.1%
COc1cc(CC2c3cc(O)c(Cl)cc3CCN2C)c(OC)cc1C (stereo not given) | 5.31%
FC(F)(F)c1ccc2[nH]c(-c3ccc(-c4cccc(CN5CCN(CCN6CCOCC6)CC5)c4)cc3)nc2c1 | 2.25%
COc1cc2nc(N3CCC(CNC(=O)c4cccc5cc[nH]c45)CC3)nc(N)c2cc1OC | 5.67%
CON=Cc1sc(CNCCCN=c2cc(O)c3ccccc3[nH]2)c(C)c1Br | 3.41%
Cc1cccc(NC(=O)N(Cc2cc3cc(C)cc(C)c3[nH]c2=O)C2CC2)c1 | 6.55%
CC1(C)NC(N)=NC(=N)N1OCCCOc1c(Cl)cc(Cl)cc1Cl | -2.41%
Cc1cc(C)c(NC(=O)NC2CCN(CCCCCNC(=O)/C=C/c3ccc(Cl)c(Cl)c3)CC2)c(C)c1 | 3.81%
COC(=O)c1cccc(C#CCCOCCCCCCNC[C@H](O)c2cc(Cl)c(N)c(Cl)c2)c1 | 1.01%
O=S(=O)(c1cc(Cl)c(Cl)cc1Cl)N1CCCCC(c2ccc(C(F)(F)F)cc2)=N1 | 0.91%
COc1cc(NC(=O)/C=C/c2ccccc2OC(F)(F)F)cc(OCCN2CCCCC2)c1 | 1.67%
O=C(Nc1ccc(OC2CCN(Cc3ccc(F)cc3)C2)c(Cl)c1)c1ccoc1 (stereo not given) | 0.61%
